From PubChem BioAssay
HCV inh = inhibitors of hepatitis C virus infection; Huh7.5.1 HCVcc-Cre infection, luciferase reporter, 44 h; Potency, µM (titrated, usually from 41.8 µM), actives largely listed as inhibitors; 340,000 tested, 3.4% active; AID 651820; active means well fitted inhibition curve with a large enough effect; inconclusive means small, poorly fitted or top-dose-only effect, or another doubt; inactive means no such curve, though single readings can be large or run the other way
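Seed cells (1,000/well) for 4 h; treat with compound and infect with HCVcc-Cre, moi about 0.5. Incubate 44 h, then detect luciferase activity.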
HCMV inh = inhibitors of human cytomegalovirus; activity change, negative = inhibition, % at 57.5 µM; 410,000 tested, 4.5% active; HFF cells, HCMV-luciferase reporter, 72 h; active compounds read low; in the data active means activity change below about -60%; inconclusive means no clear call, values can overlap the other calls; inactive means above about -39%
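Human foreskin fibroblasts infected with luciferase-reporter HCMV at MOI 1 PFU/cell, compounds at two doses. Luciferase measured 72 h post infection; normalized to buffer-only basal and Salinomycin (10uM) controls.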
Vaccinia mCherry = inhibitors of vaccinia virus infection (mCherry reporter signal); Vaccinia virus mCherry reporter infection, fluorescence; 310,000 tested, 0.63% active; Potency, µM (highest dose often 36.5 µM), usual class: inhibitors; AID 720579; calls by dose curve; tested in A549 cells; further: nearly all actives have a fitted effect of over 35% in size
VACV Venus inh = inhibitors of vaccinia virus (Venus reporter); Vaccinia virus Venus reporter expression, fluorescence; Potency, µM (series often up to 36.5 µM), usual class: inhibitors; 330,000 tested, 0.46% active; AID 720580; calls by dose curve; tested in A549 cells; further: nearly all actives have a fitted effect of over 30% in size
FMDV inh = antivirals against foot and mouth disease virus. AID 1159524. Potency, µM (titrated, usually from 57.9 µM), usual class: inhibitors. FMDV antiviral cell-based qHTS. 410,000 tested, 1.2% active; calls by dose curve; tested in HEK293T cells; further: read-out not given here; nearly all actives have a fitted effect of over 45% in size
Large screens that a line does not name were inactive; ! = not confirmed by another sample. Compounds with a hit are over-represented: about 7.3% of the library has one in this group of screens.

CCOC(=O)C1=C(C)n2c(s/c(=C/c3cccc([N+](=O)[O-])c3)c2=O)=NC1c1ccc(O)c(OC)c1 (stereo unspecified)	HCV inh 8.91µM, FMDV inh inconclusive (no result: Vaccinia mCherry, VACV Venus inh)
O=C(Nc1ccnn1C1CCN(Cc2ccc(F)cc2)CC1)C1CC1	HCMV inh inconclusive (no result: Vaccinia mCherry, VACV Venus inh)
COc1ccccc1NC(=O)COC(=O)c1c(C)nn(-c2ccccc2)c1C	HCV inh 14.1µM (no result: Vaccinia mCherry, VACV Venus inh)
CSc1ccccc1C(=O)Nc1ccc2c(c1)OCCO2	none (no result: Vaccinia mCherry)
CN(Cc1cccc2cnccc12)C(=O)c1cc(COc2ccc(F)cc2F)on1	HCV inh 8.91µM, HCMV inh -60.1, FMDV inh inconclusive (no result: Vaccinia mCherry, VACV Venus inh)
Cn1c(O)c(N=NC(=O)c2ccccc2O)c2ccccc21	HCV inh inconclusive
CCCc1c(-c2ccc(Cl)cc2)ncn1Cc1ccccc1OC	FMDV inh inconclusive (no result: HCV inh)
O=C(c1ccccc1)C(c1ccccc1)[n+]1csc2ccccc21 (stereo unspecified)	none (no result: HCV inh, HCMV inh, FMDV inh)
CCOc1ccc(NC(=O)c2cc(OC)nc3ccccc23)cc1	HCV inh inconclusive, HCMV inh -64
Cc1cc(/C=C2\SC(=Nc3ccccc3)NC2=O)c(C)n1-c1ccc(S(N)(=O)=O)cc1	HCV inh 4.5µM, HCMV inh -96, VACV Venus inh inconclusive, FMDV inh inconclusive (no result: Vaccinia mCherry)
CNc1cc(OC)c(C(=O)N[C@H]2CCN(Cc3ccccc3)[C@H]2C)cc1Cl	none (no result: HCV inh, HCMV inh, Vaccinia mCherry, VACV Venus inh)
O=c1c(Cl)c(NCCCO)cnn1-c1nc2ccccc2[nH]1	HCV inh 10µM, HCMV inh -98
O=C(c1cc(COc2cccc(C(F)(F)F)c2)on1)N1CCC(Oc2cccnc2)CC1	HCV inh 11µM (no result: Vaccinia mCherry, VACV Venus inh)
Cc1ccc(Cl)cc1N1CCN(C(=O)c2ccc3nc[nH]c3c2)CC1	HCMV inh -61
CC(=O)c1cccc(NC(=O)c2noc3c2CCCC3)c1	none (no result: HCV inh)
CCOC(=O)C1=C(COC(=O)CCOc2ccc(C)cc2)NC(=O)NC1C (stereo unspecified)	HCV inh inconclusive, HCMV inh -69, Vaccinia mCherry inconclusive, VACV Venus inh inconclusive
COc1cc(NC(=O)c2ccc(Cl)cc2Cl)ccc1-c1cc2ccccc2oc1=O	HCMV inh -91
CCOC(=O)c1c(-c2ccc(OC)cc2)csc1NC(=O)COc1ccc2c(C)cc(=O)oc2c1	none
O=C(CCl)N1c2ccccc2SCC1c1ccccc1 (stereo unspecified)	HCV inh inconclusive, HCMV inh -98.0, FMDV inh 28.2µM
CCOC(=O)c1c(NC(=O)c2cc(-c3ccc(OC)cc3)on2)sc(C)c1C	none (no result: HCV inh)
O=c1oc2cc(Oc3ccc(C(F)(F)F)cc3[N+](=O)[O-])ccc2c2c1CCC2	HCV inh inconclusive, FMDV inh inconclusive
C[C@H](NC(=O)c1[nH]cnc1C(=O)Nc1ccon1)c1ccccc1	HCV inh 1.4µM
CCCCCCN(C(=O)CCCCCN1C(=O)NC(c2ccccc2)C(C(=O)OCc2ccccc2)=C1C)C(C(=O)NCCCC)c1ccc(OCC(=O)OC)c(C(=O)OC)c1 (stereo unspecified)	HCMV inh -98.1 (no result: HCV inh, Vaccinia mCherry, VACV Venus inh, FMDV inh)
CN(C)CCN(Cc1ccc(Cl)cc1)c1ccccn1	HCV inh inconclusive, HCMV inh -61.5
CN1C(=O)C(n2cccc2)c2ccccc21 (stereo unspecified)	none (no result: HCV inh, Vaccinia mCherry, VACV Venus inh, FMDV inh)
CCc1ccc(NC(=O)c2cc3c(COC(C)=O)cnc(C)c3oc2=O)cc1	FMDV inh inconclusive (no result: HCV inh)
Cc1c(C(C)NC(=O)c2cc(COc3cccc4cnccc34)on2)cnn1C (stereo unspecified)	HCV inh 7.08µM, HCMV inh -85.5, FMDV inh inconclusive (no result: Vaccinia mCherry, VACV Venus inh)
CCc1ccc(CN2CCC(n3nccc3NC(=O)c3ccccc3Cl)CC2)cc1	HCV inh inconclusive, FMDV inh 31.6µM
CC1(C)OC(c2ccccc2)=C/C(=C\C=N\NC(=O)c2ccncc2)O1	HCMV inh -64.1
Cc1ccc(C2/C=C\CC(NC(=O)OCC3c4ccccc4-c4ccccc43)CC(=O)N2Cc2ccccc2)cc1 (stereo unspecified)	HCV inh 17.8µM
CCCCn1c(O)c(C(=O)/C=C/c2ccc3c(c2)OCO3)c(=O)[nH]c1=O	Vaccinia mCherry inconclusive, FMDV inh inconclusive
CC(=O)c1ccccc1NC(C(=O)Nc1ccc2c(c1)OCCO2)c1cccs1 (stereo unspecified)	HCMV inh -64 (no result: HCV inh, Vaccinia mCherry, VACV Venus inh, FMDV inh)
COc1ccccc1C(=O)Nc1cccc(N2CCC(NCc3cnn(-c4ccccc4)n3)CC2)c1	none (no result: HCV inh, HCMV inh)
NS(=O)(=O)c1cccc(NC(=O)c2cc(=O)c3ccccc3o2)c1	none
